Measured values taken from the supplement of paper PMC8877412.
Counter-ions that a name gives are not always drawn. ± gives the uncertainty stated by the source.

Each compound was assayed on NCC-PMP1-C1 (assay: cell viability relative to DMSO control; higher = less growth inhibition). Conditions: 10 µM; 72 h.
Procedure: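 NCC-PMP1-C1 pseudomyxoma peritonei cells were seeded in 384-well plates coated with Matrigel and MEF (1e4 cells). Viability was read after 72 h by CCK-8 and expressed as % of the DMSO control, mean ± SD of duplicates.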

Compound	cell viability [%]
CN(C)c1nc(N(C)C)nc(N(C)C)n1 [Altretamine]	113 ± 7.4
CC(C)C(=O)Nc1ccc([N+](=O)[O-])c(C(F)(F)F)c1 [Flutamide]	74 ± 38
C=CC(=O)N1CCC(Oc2cc3c(Nc4ccc(Cl)c(Cl)c4F)ncnc3cc2OC)CC1 [Poziotinib (HM781-36B)]	76.9 ± 8.5
C=C1c2cccc(O)c2C(O)=C2C(=O)[C@]3(O)C(O)=C(C(N)=O)C(=O)[C@@H](N(C)C)[C@@H]3[C@@H](O)[C@H]12 [Methacycline HCl]	108.4 ± 0.2
CC[C@@]1(O)C(=O)OCc2c1cc1n(c2=O)Cc2cc3c(CN(C)C)c(O)ccc3nc2-1 [Topotecan HCl]	55.8 ± 2.9
COc1cc(Nc2ncc(F)c(Nc3ccc4c(n3)N(COP(=O)(O)O)C(=O)C(C)(C)O4)n2)cc(OC)c1OC [Fostamatinib (R788)]	4.92 ± 3.4
C=CC[C@@H]1/C=C(\C)C[C@H](C)C[C@H](OC)[C@H]2O[C@@](O)(C(=O)C(=O)N3CCCC[C@H]3C(=O)O[C@H](/C(C)=C/[C@@H]3CC[C@@H](O)[C@H](OC)C3)[C@H](C)[C@@H](O)CC1=O)[C@H](C)C[C@@H]2OC [Tacrolimus (FK506)]	2.67 ± 1
C=CC(=O)Nc1cc(Nc2nccc(-c3cn(C)c4ccccc34)n2)c(OC)cc1N(C)CCN(C)C [Osimertinib (AZD9291)]	4.44 ± 0.89
COc1cccc2c1C(=O)c1c(O)c3c(c(O)c1C2=O)C[C@@](O)(C(=O)CO)C[C@@H]3O[C@H]1C[C@H](N)[C@H](O)[C@H](C)O1 [Doxorubicin (Adriamycin)]	3.06 ± 0.067
COc1ccc(/C=C/C(=O)Nc2ccccc2C(=O)O)cc1OC [Tranilast]	111 ± 20
C/C=C1\NC(=O)[C@H]2CSSCC/C=C/[C@H](CC(=O)N[C@H](C(C)C)C(=O)N2)OC(=O)[C@H](C(C)C)NC1=O [Romidepsin (FK228, Depsipeptide)]	22.2 ± 22
CNNCc1ccc(C(=O)NC(C)C)cc1 [Procarbazine HCl]	100 ± 22
Cc1cn(-c2cc(NC(=O)c3ccc(C)c(Nc4nccc(-c5cccnc5)n4)c3)cc(C(F)(F)F)c2)cn1 [Nilotinib (AMN-107)]	70.1 ± 16
O=C(O)C(=O)O.[NH-][C@@H]1CCCC[C@H]1[NH-].[Pt+2] [Oxaliplatin]	103 ± 15
COc1cc([C@@H]2c3cc4c(cc3[C@@H](O[C@@H]3O[C@@H]5CO[C@@H](c6cccs6)O[C@H]5[C@H](O)[C@H]3O)[C@H]3COC(=O)[C@H]23)OCO4)cc(OC)c1O [Teniposide]	13.5 ± 1.5
N#Cc1ccc(C(c2ccc(C#N)cc2)n2cncn2)cc1 [Letrozole]	129 ± 29
CC#CCn1c(N2CCC[C@@H](N)C2)nc2c1c(=O)n(Cc1nc(C)c3ccccc3n1)c(=O)n2C [Linagliptin]	94.5 ± 11
Nc1nc(F)nc2c1ncn2[C@@H]1O[C@H](CO)[C@@H](O)[C@@H]1O [Fludarabine]	114 ± 29
Nc1cc(C(Cl)=C(Cl)Cl)c(S(N)(=O)=O)cc1S(N)(=O)=O [Clorsulon]	117 ± 9.7
Oc1ncnc2[nH]ncc12 [Allopurinol]	123 ± 13
O=C1c2c(O)ccc(O)c2C(=O)c2c(NCCNCCO)ccc(NCCNCCO)c21 [Mitoxantrone 2HCl]	2.67 ± 1.1
FC(F)(F)c1ccc(/C=C/c2nc(COc3ccc(CCCCn4ccnn4)cc3)co2)cc1 [Mubritinib (TAK 165)]	171 ± 3.5
CCc1ccc(CCOc2ccc(CC3SC(=O)NC3=O)cc2)nc1 (stereo not given) [Pioglitazone]	92.8 ± 5.5
N#CC1(c2ccc(NC(=O)c3cccnc3NCc3ccncc3)cc2)CCCC1 [Apatinib]	77.6 ± 9.1
CCN1CCN(Cc2ccc(Nc3ncc(F)c(-c4cc(F)c5nc(C)n(C(C)C)c5c4)n3)nc2)CC1 [Abemaciclib mesylate]	77.7 ± 1.2
Cc1ccc(Nc2nccc(N(C)c3ccc4c(C)n(C)nc4c3)n2)cc1S(N)(=O)=O	72.5 ± 0.73
COc1nc(N)nc2c1ncn2[C@@H]1O[C@H](CO)[C@@H](O)[C@@H]1O [Nelarabine]	127 ± 21
CO[C@@]12[C@H](COC(N)=O)C3=C(C(=O)C(C)=C(N)C3=O)N1C[C@@H]1N[C@@H]12 [Mitomycin C]	60.3 ± 9.8
FC(F)(F)c1ccc(CNc2ccc(Cc3c[nH]c4ncc(Cl)cc34)cn2)cn1 [Pexidartinib (PLX3397)]	63.2 ± 6
S=C(NCc1ccc2c(c1)OCO2)N1CCN(c2ncnc3c2oc2ccccc23)CC1 [Amuvatinib (MP-470)]	176.1 ± 0.89
